Screening results deposited in PubChem by National Center for Advancing Translational Sciences (NCATS).
HepG2 viability = counter-screen for TGF-b inhibitors: cytotoxicity in HepG2 cells | HepG2 CAGA-GFP viability, ATP luminescence, 18 h | Potency, µM (titrated, usually from 46.1 µM), for the others: top-dose activity change, negative = cytotoxicity, hits mostly cytotoxic | 410,000 compounds, 0.76% hits | AID 588856; further: potency means the concentration at half of the fitted maximal effect
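HepG2 CAGA-GFP cells (1000/well, DMEM with 1% FBS) received compound, then TGF-beta at 500 pg/mL final, and were incubated 18 hours at 37 degrees C. Viability was read by CellTiter-Glo luminescence. Media-only wells were set as complete cell-killing and DMSO as no toxicity.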
TDP1 block = blocks human tyrosyl-DNA phosphodiesterase 1. recombinant TDP1, AlphaScreen DNA substrate cleavage. Potency, µM (titrated, usually from 130 µM), for the others: at the highest dose activity change, negative = inhibition, actives largely listed as inhibitors. 350,000 compounds, 0.28% hits. AID 485290; further: potency means the concentration at half of the fitted maximal effect; on the % scale 0 is the no-effect control and ±100 the full control effect; nearly all actives have a fitted effect of over 40% in size
Target sequence (Q9NUW8 whole entry, looked up): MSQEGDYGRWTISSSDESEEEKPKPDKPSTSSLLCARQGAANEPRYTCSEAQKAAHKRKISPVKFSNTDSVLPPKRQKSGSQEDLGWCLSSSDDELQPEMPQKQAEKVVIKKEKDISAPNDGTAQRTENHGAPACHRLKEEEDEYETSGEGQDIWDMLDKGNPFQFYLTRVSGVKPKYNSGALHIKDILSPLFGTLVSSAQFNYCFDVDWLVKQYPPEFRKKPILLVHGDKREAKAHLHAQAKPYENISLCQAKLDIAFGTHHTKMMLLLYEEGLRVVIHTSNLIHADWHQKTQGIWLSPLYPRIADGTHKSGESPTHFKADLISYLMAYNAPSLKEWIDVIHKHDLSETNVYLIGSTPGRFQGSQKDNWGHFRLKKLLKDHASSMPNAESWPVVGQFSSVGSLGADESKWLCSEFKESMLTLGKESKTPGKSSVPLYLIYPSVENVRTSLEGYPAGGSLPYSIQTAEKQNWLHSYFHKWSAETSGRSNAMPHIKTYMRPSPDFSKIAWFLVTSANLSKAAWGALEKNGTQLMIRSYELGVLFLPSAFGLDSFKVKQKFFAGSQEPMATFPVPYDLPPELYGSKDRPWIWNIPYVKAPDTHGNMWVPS
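Tdp1 1 nM final; 15 min RT w/ cpd; substrate 15 nM, 5 min; beads 10 ug/ml, 10 min; AlphaScreen read. Neg ctrl: no enzyme.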
TGFb SMAD3 inh = blocks TGF-b signaling; Potency, µM (series often up to 46.1 µM), for inactives: at the highest dose activity, negative = inhibition, hits mostly inhibitors; AID 588855; HepG2 CAGA-GFP TGF-b/SMAD3 reporter, GFP fluorescence, 18 h; TGF-beta stimulated, 500 pg/mL final; 410,000 compounds, 1.2% hits; further: potency means the concentration at half of the fitted maximal effect; on the % scale 0 is the no-effect control and ±100 the full control effect; nearly all actives have a fitted effect of over 65% in size
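Cell-based qHTS in HEPG2 carrying a CAGA-GFP Smad reporter; compounds added before 500 pg/mL final TGF-beta, 18 h incubation at 37 degrees C, GFP fluorescence quantified per cell by imaging cytometry.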
TDP1 cell noCPT = qHTS for Inhibitors of human tyrosyl-DNA phosphodiesterase 1 (TDP1): qHTS in cells in absence of CPT | AID 686978, 2013 | Potency, µM (titrated, usually from 46.2 µM), without a hit: top-dose activity change, negative = growth inhibition, usual class: inhibitors | 420,000 compounds, 15% hits | DT40 Tdp1-/- hTDP1 cells, no CPT, ATP luminescence, 48 h; further: potency means the concentration at half of the fitted maximal effect; on the % scale 0 is the no-effect control and ±100 the full control effect; nearly all actives have a fitted effect of over 55% in size
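Growth of hTDP1-complemented DT40 Tdp1-knockout cells is measured by ATP luminescence after at least 48 hr compound exposure at 37 °C, with DMSO substituting for the 20 nM CPT used in the parallel screen.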
IL-1B inflam inh = inhibitors of inflammasome signaling (IL-1 beta secretion) | activity change, % at 57.5 µM | 360,000 compounds, 4.7% hits | THP-1 LPS/ATP IL-1B secretion, AlphaLISA, 16 h; hits give low values; in the data active means activity change below about -50%; inconclusive means mostly about -30% to -49%; further: on the % scale 0 is the no-effect control and ±100 the full control effect
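THP-1 cells pretreated 1 hr with compounds (up to 57.5 uM final), then stimulated with LPS (250 ng/mL final) plus ATP (1.25 mM final); secreted IL-1B measured by AlphaLISA after 16 hr, decreased signal indicating inhibition.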
TDP1 cell CPT = growth inhibition of DT40 Tdp1-/-;hTDP1 cells with camptothecin (screen for TDP1 inhibitors). chicken DT40 Tdp1-/-;hTDP1 cells + 20 nM CPT, ATP luminescence, 48 h. Potency, µM (top dose mostly 46.2 µM), for the others: at the top dose activity change, negative = growth inhibition, usual class: inhibitors. 420,000 compounds, 12% hits. AID 686979; further: potency means the concentration at half of the fitted maximal effect; on the % scale 0 is the no-effect control and ±100 the full control effect; nearly all actives have a fitted effect of over 55% in size
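Chicken DT40 Tdp1-/- cells stably complemented with human TDP1 were seeded at 400 cells/well in medium containing 20 nM camptothecin, exposed to pin-transferred compounds, and grown at 37 °C for at least 48 hr. Viability was read as ATP luminescence.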
The depositor's hits bear a star; i = inactive; ? = inconclusive; . = no result shown; ! = repeats disagree; [ ] = remark or other dose. Sampled rows, rich in hits. Any-hit rate of the full collection: about 19%. Unless noted, the call rests on the fitted dose curve; in most records, active means well fitted curve in the direction sought with a large enough effect; inconclusive means small, poorly fitted or top-dose-only effect, or another doubt; inactive means no such curve, though single readings can be large; an effect the other way counts as inactive or inconclusive.

SMILES	HepG2 viability	TDP1 block	TGFb SMAD3 inh	TDP1 cell noCPT	IL-1B inflam inh	TDP1 cell CPT
Cc1ccc(C(=O)OCC(=O)N(CC(C)C)c2c(N)n(Cc3ccccc3)c(=O)[nH]c2=O)o1	-33%	.	-19%	-9%	-4	-5%
COCCOC(=O)c1[nH]c2c(c1C)C(=O)CC(c1ccco1)C2 (centres undefined)	-15%	.	?	0.73µM*	77	1µM*
CC(C)c1ccc2c(c1)C1(NN=C(c3ccccc3)S1)C(=O)N2 (centres undefined)	-91%	20%[56.1 µM]	?	6.5µM*	-13	3.7µM*
COc1ccc(OC)c(NC(=O)c2oc3c(c2C)-c2nn(Cc4ccc(Cl)cc4)cc2CC3)c1	4%	6%	-21%	?	.	?
O=C(Nc1sc2c(c1CN1CCOCC1)CCC2)c1ccc(F)cc1	-5%	-1%	-1%	?	0	?
CN(C)CCC(Oc1ccccc1OCc1ccccc1)c1ccccc1 (centres undefined)	-53%	.	0%	16µM*	-90*	?
Cc1ccc(S(=O)(=O)c2cn(C)c3cc(N4CCCC4)c(F)cc3c2=O)c(C)c1	-20%	-2%	-24%	23µM*	.	?
COc1cc(Cl)c(C)cc1Nc1c2c(nc3ccccc13)CCC2	11µM*	6%	16µM*	1.5µM*	.	2.1µM*
Cc1cc(NC(=O)c2ccc(Br)o2)cc(-c2nc3ccccc3o2)c1O	-10%	7%	22%	.	.	.
Cc1cccc(NS(=O)(=O)c2cccc(C(=O)NCC(c3ccco3)N3CCCCC3)c2)c1 (centres undefined)	19%	.	-6%	23µM*	-59*	21µM*
CCCCN1C(=O)C(CC(=O)NCc2cccs2)CC(C(=O)N(CC)CC)=C1C (centres undefined)	-36%	.	3%	-4%	-12	0%
CCn1c(=O)sc2cc(NS(=O)(=O)c3ccc(F)c(C)c3)ccc21	-28%	2%	?	10µM*	.	10µM*
Cc1cc(C)cc(C(=O)Nc2ccc(NC(=O)c3cccs3)cc2)c1	-27%	1%	?	?	4	?
Cc1ccccc1-c1nc2c(c(SCc3cccc(Cl)c3)n1)Cc1c(CO)cnc(C)c1O2	6%	-3%	-25%	2%	.	?
Cc1ccc(-c2noc(-c3ccccc3C(=O)NCc3ccco3)n2)cc1	-25%	.	-18%	?	-15	?
CC(=O)/C(C#N)=C1\NC(=O)C(Cc2ccccc2Cl)S1 (centres undefined)	-33%	6%	61%	?	15	?
COc1ccccc1N1CCN(C(c2ccc(N(C)C)cc2)c2nnnn2CCc2ccccc2)CC1 (centres undefined)	4%	2%	-14%	?	4	-17%
CC1=Nc2cc(C(=O)NCCCN3CCOCC3)ccc2Sc2c(C)ccc(C)c21	-30%	3%	?	?	-73*	?
CCOc1ccc(C(=O)Nc2nnc(SCc3cc(=O)n4ccccc4n3)s2)cc1	3%	3%	-16%	-4%	.	2%
COc1cccc(C2c3c(ncn(-c4cccc(OC)c4)c3=N)Oc3ccc4ccccc4c32)c1 (centres undefined)	.	5%	.	.	.	.
CCc1nc2c(OCc3ccc(C(F)(F)F)cc3)cccn2c1N(C)C(=O)C1CC1	-35%	.	?	23µM*	-25	23µM*
CC(=O)c1cccc(S(=O)(=O)N2CCCC(c3nc4c(nnn4Cc4ccc(C)cc4)c(=O)[nH]3)C2)c1 (centres undefined)	-19%	0%	-16%	-28%	-55*	?
CN(C)CC(O)COC(c1ccc(Cl)cc1)c1ccc(Cl)cc1 (centres undefined)	16µM*	-3%	?	21µM*	-79*	?
O=C(c1ccc2c(c1)OCO2)N(Cc1cc2ccc(F)cc2nc1N1CCC(O)CC1)CC1CCCO1 (centres undefined)	.	.	.	?	.	5%[9.04 µM]
O=C(CNC(=O)c1ccccc1O)N/N=C/c1cc(Br)ccc1OC(=O)/C=C/c1ccco1	-12%	9%	-22%	4.6µM*	77	7.3µM*
SMILES	HepG2 viability	TDP1 block	TGFb SMAD3 inh	TDP1 cell noCPT	IL-1B inflam inh	TDP1 cell CPT
CCOC(=O)[C@@H]1[C@H]2COc3ccc(Br)cc3[C@@H]2N2C(=O)N(c3ccc(Br)cc3)C(=O)[C@]12C	1%	.	7.1µM*	?	-9	-14%
Cc1ccc(-c2cnc(C(O)c3cc(F)cc(Cl)c3)[nH]2)cc1 (centres undefined)	-15%	.	?	?	34	?
CN(C)C(=O)c1ccc(Nc2nnc(-c3ccc(O)cc3)c3ccccc23)cc1	-6%	.	1%	?	-55*	?
CCc1ccccc1NS(=O)(=O)c1ccc2c(c1)CCN2C(=O)C1CC1	-1%	2%	-9%	?	.	?
CCOC(=O)Cc1csc(SCC(=O)c2c(N)n(CC(C)C)c(=O)n(C)c2=O)n1	-5%	-3%	14%	10µM*	11	9.2µM*
NC(=O)c1nsc(C(=O)N(Cc2ccco2)C(C(=O)NCc2ccc(F)cc2)c2ccc(O)cc2)c1N (centres undefined)	-5%	18%	13%	?	?	16µM*
COc1cc(/C=N/NC(=O)c2cccc(C)c2)ccc1OCC(=O)Nc1ccccc1	3%	.	-7%	18µM*	13	?
CCc1nnc(NC(=O)c2cc(=O)c3cc(C)ccc3o2)s1	-4%	2%	-11%	-20%	.	-14%
Cc1ccc(-n2c(C)c3c(C)nnc(C)c3c2C)cc1	.	4%	.	.	.	.
O=C(NC1CCCCC1)C(c1ccccc1F)n1c(=O)c(-c2cc3ccccc3[nH]2)nc2ccccc21 (centres undefined)	.	.	.	15µM*	65	?
COc1ccc(OC)c(CCNC(=O)c2cccc(NC(=O)C3=C(C)OCCS3)c2)c1	-5%	7%	11%	?	-12	?
COc1ccc(OC)c2cc3ccccc3cc12	-7%	.	-6%	0.92µM*	0	0.73µM*
C/C(=C\C(=O)c1ccc(Br)cc1)NNC(=O)c1ccc(O)cc1	-42%	8%	?	?	69	13µM*
Cc1ccc(-c2nnc(SCC(=O)NC(C)(C)C)nc2-c2ccc(C)cc2)cc1	-16%	10%	?	?	.	29µM*
